Measurements taken from PubChem BioAssay (NCI).
Values joined by “and” are separate entries in the source; they are usually repeats but may differ in a detail not shown here. Equal entries are not always repeated. About 83,000 compounds went through this panel and 20% of them were active in at least one assay; those are over-represented in the sample as a whole.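 How to read the values: 0–100, growth inhibition (40 = 60% inhibited); 0, no net growth; -100 to 0, cell death (-40 = 40% of starting cells died; -100 = all dead).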 Active and inactive are the calls of the source. Rule for the calls: active = growth percent below 10; inactive = the rest.

Test system: HL-60(TB) leukemia
Test: NCI-60 one-dose screen, 48 h (100 = growth as untreated, 0 = no growth, -100 = all killed)
Conditions: 10 µM unless noted

Row | SMILES | growth
1 | O=C(CSc1nc2sc3c(c2c(=O)n1Cc1ccccc1)CCCC3)N1CCN(c2ccccc2)CC1 | 90.3% (inactive)
2 | O=C1N/C(=N\c2nnc(-c3ccc(O)cc3)s2)S/C1=C\c1ccccc1O | 104% (inactive)
3 | CCCCCCCC/C=C/CCCCCCCC1=NC(C)(C)CN1C(C)(C)CO | -59.8% (active)
4 | Cc1cc(CC(=O)O)n(C)c1C(=O)c1ccc(Cl)cc1 | 105% (inactive)
5 | NC(N)=N/N=C/c1ccc(-c2ccc(-c3ccc(Cl)cn3)s2)cc1 | 97.8% (inactive)
6 | CCN(C(=O)N1CCN(c2cc3c(cc2F)c(=O)c(C(=O)O)cn3C2CC2)CC1)c1nc(-c2ccc(Cl)cc2)cs1 | -27.1% (active)
7 | Cc1c(C(=O)OC(=NC2CCCCC2)NC2CCCCC2)sc2c1c(=O)nc1c(C#N)n[nH]n12 | 124% (inactive)
8 | CCOC(=O)C1CC(=O)c2cc(OC)c(OC)cc2C1 (centres undefined) | 97.6% (inactive)
9 | CCCCCCN(CCCCCC)c1ccc(/C=C2/SC(=O)N(c3nc(N4CCCC4)nc(N4CCCC4)n3)C2=O)c(C)c1 | 20.2% (inactive)
10 | CC(=O)N1CC(=O)NC1=S | 103% (inactive)
11 | CCOC(=O)c1c(/C=C/C(=O)O)nc2ccccc2c1/C=C/c1ccccc1 | 8.28% (active)
12 | COc1ccc(-c2nc3c(c(-c4ccccc4)nn3-c3ccccc3)c(-c3ccc(N4CCN(C)CC4)cc3)c2C#N)cc1 | 80.4% (inactive)
13 | Cc1c(C(=O)N[C@@H](Cc2ccccc2)C(=O)C(=O)NCCc2ccccc2)[nH]c2ccccc2c1=O | 98% (inactive)
14 | CN1CCN(C(=O)c2ccc(NC(=O)Nc3ccc(-c4nc(N5CCOCC5)c5cccn5n4)cc3)cc2)CC1 | 7.69% (active)
15 | Fc1ccc(Nc2nc3nonc3nc2Nc2ccc(F)cc2)cc1 | -17.6% (active)
16 | Oc1cccc(-c2nc3sccn3c2-c2ccncn2)c1 | 99.2% (inactive)
17 | CCN1CCN(c2nc(NCCNc3ccnc4cc(Cl)ccc34)c3ccccc3n2)CC1 | -67.1% (active)
18 | COc1ccc2cc(/C=C3\N=C(c4cc(OC)c(OC)c(OC)c4)OC3=O)c(OC)nc2c1 | 95.3% (inactive)
19 | Cc1nssc1=S | 106% (inactive)
20 | Nc1nc(SC/C=C/CCl)c2[nH]cnc2n1 | 97.8% (inactive) and 103% (inactive)

Row | SMILES | growth
21 | COc1nc(N(C)O)nc(N(C)O)n1 | 50.4% (inactive)
22 | Cc1noc(C)c1C(=O)OCc1coc2ccccc2c1=O | 12.4% (inactive)
23 | N#Cc1c(N)[nH]c(S)c1C#N | 99% (inactive)
24 | CCCCCCCOc1cccc(/C=C2\N=C3SCCCN3C2=O)c1 | 65% (inactive)
25 | COc1cc(C(=O)NN=C2c3ccccc3-c3ccccc32)cc(OC)c1OC | 11.4% (inactive)
26 | CC(C)N1CCN(Cc2ccc3c(NNC(=O)c4ccccc4)nc4cc(F)ccc4n23)CC1 | 8.42% (active)
27 | CCCCCCNC(=O)Oc1ccc(/C(=C(\C)c2ccc(Cl)cc2)c2ccc(OCCN3CCCCC3)cc2)cc1 | -18.5% (active)
28 | COc1ncc(-c2ccc3ncnc(Nc4cccc(Cl)c4)c3c2)cc1NS(C)(=O)=O | 19.1% (inactive)
29 | COC(=O)[C@]12CC[C@@H](C)[C@H](C)[C@@H]1C1=CC[C@@H]3[C@@]4(C)CC(=O)[C@H](OC(=O)c5ccco5)[C@@]5(C)COC(=C45)C[C@@]3(C)[C@]1(C)CC2 | 24.6% (inactive)
30 | Cc1cn(-c2cc(C(=O)Nc3cccc(C#Cc4cccc5[nH]nc(N)c45)c3)cc(C(F)(F)F)c2)cn1 | 25.1% (inactive)
31 | COc1ccc(/C=C2/C(=O)NC(SCC(=O)N3CCN(c4cc5c(cc4F)c(=O)c(C(=O)O)cn5C4CC4)CC3)=NC2N)cc1OC (centres undefined) | 104% (inactive)
32 | NC(=O)c1c(NC(=O)c2ccc(OCC3CCCO3)cc2)sc2c1CCCC2 (centres undefined) | 53.8% (inactive)
33 | C=C(C)[C@@H]1CC[C@]2(C(N)=O)CC[C@]3(C)[C@H](CC[C@@H]4[C@@]5(C)CCCNC(C)(C)[C@@H]5CC[C@]43C)[C@@H]12 | 61.1% (inactive)
34 | CCCCCn1sc(=O)n(Cc2ccc(CNC(=O)OCc3ccc4cccc(O)c4n3)cc2)c1=O | -13.5% (active)
35 | CCC(O)c1ccccc1 (centres undefined) | 98.6% (inactive) and 77.4% (inactive)
36 | O=C(/C=C/c1cc2ccccc2[nH]c1=O)/C=C/c1cc2ccccc2[nH]c1=O | 24.7% (inactive)
37 | Nc1nc(-c2ccccc2)nc(N)c1N=O | 18.8% (inactive)
38 | C[C@]12CC[C@@H]3c4ccc(O)cc4CC[C@H]3[C@@H]1C[C@H](O)[C@@H]2O | 112% (inactive)
39 | CCOC(=O)c1cc(C(=O)OCC)c(C)nc1C | 96.9% (inactive)
